# Results taken from PubChem BioAssay (Tox21).
# Records with an inconclusive call do not appear. A number with no mark means an inactive call. The source made the active and inactive calls. Calls come from the whole dose curve; as a rule, active = well fitted cell-killing curve with a large enough effect in the repeat runs; inconclusive = weak or mixed curves, or effect the other way; inactive = no such curve, though single readings can be large or run the other way.
# Test: qHTS assay to identify small molecule agonists of the estrogen receptor alpha (ER-alpha) signaling pathway in the presence of an antagonist - cell viability counter screen (AID 1259386);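 note: cells exposed to compounds for 22 h at 37 °C before the viability read; nearly all actives have a fitted effect of over 30% in size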
# Conditions: VM7Luc4E2 viability, CellTiter-Fluor fluorescence, 22 h; series mostly up to 92.4 µM
# From the text: National Center for Advancing Translational Sciences [NCATS]
# NIH Chemical Genomics Center [NCGC]
# U.S. Environmental Protection Agency [EPA]
# National Institutes of Environmental Health Sciences [NIEHS]
# National Toxicology Program [NTP]
# U.S. Food and Drug Administration [FDA]
# Estrogen receptor (ER), a member of nuclear hormone receptor plays an important role in development, metabolic homeostasis and reproduction. Two subtypes of ER, ER-alpha and ER-beta, have similar expression patterns with some uniqueness in both types. Endocrine disrupting chemicals (EDCs) and their interactions with steroid hormone receptors like ER causes disruption of normal endocrine function. Therefore, it is important to understand the effect of environmental chemicals in ER signaling pathway. For identifying ER agonists, VM7Luc4E2 cell line has been used in the current assay.
# VM7Luc4E2 cell line (provided by Denison MS, University of California) endogenously expresses full-length ER-alpha and is stably transfected with a plasmid containing four estrogen responsive elements (ERE) upstream of a luciferase reporter gene. This current screening for measuring luciferase reporter gene activity using VM7Luc4E2 cells against Tox21 10K library collection is a confirmation study on agonist mode screening in presence of ER-antagonist (ICI-182,780) at 10.0nM final concentration. The cytotoxicity of the compounds was tested in parallel by measuring the cell viability using CellTiter-Fluor assay system (Promega, Madison, WI) in the same wells.
# Tox21 Assay Protocol Summary:
# VM7Luc4E2 cells were cultured in phenol red free assay medium containing 10% charcoal stripped FBS for 5 days prior to the assay. The cells were dispensed at 4,000 cells in 4uL of assay medium per well into white wall/solid-bottom 1536-well plates (Corning Life Sciences, Corning, NY) using a Multidrop Combi (Thermo Fisher Scientific Inc., Waltham, MA) dispenser. After the assay plates were incubated at 37C and 5% CO2 for 24hr, 1uL of 10.0nM (final concentration) ICI-182,780 or assay buffer was added using two separate tips of Flying Reagent Dispenser (FRD, Aurora Discovery, San Diego, CA). Then 23nL of compounds dissolved in DMSO at 15 concentrations and positive controls or DMSO only was transferred to the assay plates by a Pintool station (Wako, San Diego, CA). The assay plates were incubated at 37C and 5% CO2 for 22hr. After 21hr incubation at 37C, 1uL/well CellTiter-Fluor reagent (Promega Corporation, Madison, WI) was added to each well using FRD and after 1hr incubation at 37C and 5% CO2, the fluorescence signal was measured on ViewLux plate reader (PerkinElmer, Shelton, CT).
# % is set by controls: 0 for no effect and ±100 for the full control effect.
Compound,outcome,"activity change, negative = cytotoxicity"
C=CCSCC1Nc2cc(Cl)c(S(N)(=O)=O)cc2S(=O)(=O)N1 (stereo not given),inactive,–
CCCc1ccccc1O,inactive,–
N#CCN(CC#N)CCN(CC#N)CC#N,inactive,–
Nc1cc(N)cc(C(=O)O)c1,inactive,–
C(=C(c1ccccc1)c1ccccc1)c1ccccc1,inactive,–
CCCCOCC(C)OCC(C)O (stereo not given),inactive,–
CC(=O)c1ccc(C)cc1,inactive,–
NC(=O)Nc1nc2ccccc2[nH]1,inactive,–
O=c1[nH]c2ccccc2c(=O)n1CCCl,inactive,–
c1ccc(SCCSc2ccccc2)cc1,inactive,–
COc1cc(C)cc(O)c1,inactive,–
CCCC=O,inactive,–
CCCCCCOC(=O)c1ccccc1O,inactive,–
C=CC(=O)N1CCOCC1,inactive,–
O=[N+]([O-])c1ccc(CCO)cc1,inactive,–
CCn1cc(C(=O)O)c(=O)c2cc(F)c(N3CCN(C)CC3)cc21,–,0.853% [at 19 µM]
CCCCCCCCCCC1CO1 (stereo not given),inactive,–
OC/C=C/c1ccccc1,inactive,–
NS(=O)(=O)c1cc2c(cc1C(F)(F)F)NC(Cc1ccccc1)NS2(=O)=O (stereo not given),inactive,–
CCC(C)(C)C1CCC(OC)CC1 (stereo not given),inactive,–

Compound,outcome,"activity change, negative = cytotoxicity"
CC(C)CCCC(C)NCCC(C)C (stereo not given),inactive,–
FC(F)(F)C(F)(F)C(F)(F)C(F)(F)C(F)(F)C(F)(F)C(F)(F)C(F)(F)C(F)(F)C(F)(F)F,–,4.74% [at 8.39 µM]
CC(CCO)CCCC(C)(C)O (stereo not given),inactive,–
Cc1ncc(CSSCc2cnc(C)c(O)c2CO)c(CO)c1O,inactive,–
COc1nc(C)nc(N)n1,inactive,–
NC(=O)c1ncn([C@@H]2O[C@H](CO)[C@@H](O)[C@H]2O)c1N,inactive,–
Cc1nc(-c2ccc(OCC(C)C)c(C#N)c2)sc1C(=O)O,inactive,–
CCCCc1ccc(N)cc1,inactive,–
CCCCc1ccc2cccc(S(=O)(=O)O)c2c1,inactive,–
CC(C)(O)c1ccccc1,inactive,–
NCCNC(=O)c1ccc(Cl)cn1,inactive,–
CCO[Si](C)(OCC)OCC,inactive,–
CC(=O)N[C@@H](CCC(N)=O)C(=O)O,inactive,–
COc1cc(CCC(C)=O)ccc1O,inactive,–
N[C@@H](CS)C(=O)O,inactive,–
Nc1ncnc2c1ncn2Cc1c(F)cccc1Cl,inactive,–
CCN1CCN(c2cc3c(cc2F)c(=O)c(C(=O)O)cn3C2CC2)CC1,inactive,–
CC(=O)O[C@H](CC(=O)[O-])C[N+](C)(C)C,inactive,–
CC1=CCC2C(C1)C2(C)C (stereo not given),inactive,–
O=S(=O)(O)c1ccccc1O,inactive,–
